In the library only some 7.6% were active in any assay of this set; here they are far more common.
p53 reactivation: mutant p53 re-activation in reporter cells; H1299 p53-A138V BP100-luciferase reporter, luminescence, 24 h; Potency, µM (top dose mostly 92.2 µM), actives largely listed as activators; actives 0.063% (n = 320,000); note: nearly all actives have a fitted effect of over 45% in size
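H1299 (p53-null), stable ts p53-A138V + BP100-Luc; 1000 cells/well, Opti-MEM/10% FBS; cpd 4 pt, 1:5; 24 h, 37 deg C, 5% CO2; detection reagent 10 min RT; luminescence.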
RORg inh: inhibitors of mouse ROR gamma transcriptional activity. P51450. Drosophila S2 Gal4-RORgamma UAS-luciferase reporter, 20 h. Potency, µM (doses to about 53.6 µM), actives largely listed as inhibitors. actives 5.4% (n = 310,000). AID 2551; note: nearly all actives have a fitted effect of over 60% in size
Target sequence (P51450 whole entry, looked up, the tested form may be a part): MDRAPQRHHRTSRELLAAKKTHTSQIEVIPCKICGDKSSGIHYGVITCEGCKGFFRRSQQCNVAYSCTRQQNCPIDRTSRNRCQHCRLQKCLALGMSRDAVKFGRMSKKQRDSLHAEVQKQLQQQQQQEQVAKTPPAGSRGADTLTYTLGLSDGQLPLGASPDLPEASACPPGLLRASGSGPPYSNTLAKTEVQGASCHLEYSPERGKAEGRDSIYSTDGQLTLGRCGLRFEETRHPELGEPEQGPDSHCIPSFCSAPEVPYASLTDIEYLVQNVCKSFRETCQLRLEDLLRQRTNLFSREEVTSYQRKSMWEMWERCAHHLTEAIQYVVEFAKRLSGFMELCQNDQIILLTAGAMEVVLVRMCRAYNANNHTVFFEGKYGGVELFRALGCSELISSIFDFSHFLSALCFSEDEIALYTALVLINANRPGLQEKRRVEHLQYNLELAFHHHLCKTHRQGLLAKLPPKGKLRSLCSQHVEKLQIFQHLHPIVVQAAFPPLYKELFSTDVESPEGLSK
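Schneider cells (Drosophila), stable Gal4 DBD–ROR gamma + UAS-luc; 1 hr cmpd preincubation; Cu2+ induction 700 uM final; 20 hr ambient; luminescence.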
Giardia kill: kills Giardia lamblia | AID 540267 | actives 0.15% (n = 340,000) | activity change, % at 7.66 µM, hits read low | Giardia lamblia trophozoite viability; in the data active = activity change below about -80%; inconclusive = between about -30% and that limit;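 note: parasites exposed to compound for two days anaerobically before the ATP read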
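ATP-content bioluminescence gauges trophozoite survival. Cells (100/well) receive compound and incubate anaerobically for 48 hrs at 37 deg C; detection reagent follows for 15-30 min at room temperature.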
VP16 counter: inhibits Gal4-VP16 luciferase reporter, ROR gamma counter-screen | Potency, µM (highest dose often 53.6 µM), actives largely listed as inhibitors | Drosophila S2 Gal4-VP16 UAS-luciferase, luminescence, 20 h | actives 3.5% (n = 310,000);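 note: Gal4-VP16 expression switched on by copper sulfate through the metallothionein promoter; nearly all actives have a fitted effect of over 50% in size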
BRCA1 expr up: activators of BRCA1 expression; MCF7-BRCA1-FFLuc reporter, luminescence, 48 h; response scale: scaled: vehicle 0%, 10 µM genistein 100%; Potency, µM (doses to about 46.1 µM), actives largely listed as activators; actives 1.1% (n = 380,000); note: nearly all actives have a fitted effect of over 80% in size
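Luminescence from a BRCA1-driven firefly luciferase in MCF7 cells was read after 48 h compound exposure at 37 C. Data normalized against DMSO and a 10microM genistein activation control, then curve-fitted across the titration.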
ELG1 DNA repair: ELG1-dependent DNA repair inhibition; HEK293T ELG1-luciferase reporter, luminescence, 16 h; DNA damage induced by 5-fluorouridine; Potency, µM (doses to about 46.1 µM), most hits filed as inhibitors; actives 2.3% (n = 330,000); note: nearly all actives have a fitted effect of over 55% in size
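5-Fluorouridine DNA damage + compound/DMSO, 2,000 cells/well, 16 h, 37 °C/5% CO2. ONE-Glo, 30 min RT, luminescence. Readout = decrease in reporter signal.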
Each line names hits and unclear results; the compound was inactive in the other large screens. Unless noted, calls come from the whole dose curve; as a rule, active = well fitted curve in the direction sought with a large enough effect; inconclusive = small, poorly fitted or top-dose-only effect, or another doubt; inactive = no such curve, though single readings can be large; an effect the other way counts as inactive or inconclusive.

Cc1cc2c(cc1C)NC1=C(N2)OC(c2cccc(O)c2)C1=O (stereo not drawn)	none
Cc1ccc2c(cnn2C(=O)CCCC(=O)NCc2ccc(F)cc2)c1	none
O=C(Nc1ccc(N2CCN(C(=O)c3ccco3)CC2)c(Cl)c1)c1c(F)c(F)c(F)c(F)c1F	VP16 counter inconclusive, ELG1 DNA repair 18.4µM
CC(=O)c1c(C)[nH]c(C(=O)OCc2ccc([N+](=O)[O-])cc2)c1C	RORg inh inconclusive
CCOc1ccc(-n2c(-c3ccccc3)c[n+]3c2CCC3)cc1	RORg inh inconclusive, VP16 counter 8.9µM, ELG1 DNA repair inconclusive
CC(O)CNc1nc2c(c(=O)n(Cc3ccc(Br)cc3)c(=O)n2C)n1C (stereo not drawn)	ELG1 DNA repair inconclusive
NC(=S)N=Nc1c(O)[nH]c2cc(F)c(F)cc12	RORg inh 3.2µM, VP16 counter 5µM
COc1ccccc1N(C(=O)CCl)c1cn(C(C)=O)c2ccccc12	RORg inh inconclusive, ELG1 DNA repair 12µM
Cn1c(CCc2ccc(N)cc2)nc2ccccc21	RORg inh 11µM, VP16 counter inconclusive, BRCA1 expr up inconclusive, ELG1 DNA repair inconclusive
COc1ccc(Nc2nc(-c3ccccc3)nc3ccccc23)cc1S(=O)(=O)N1CCOCC1	RORg inh inconclusive, ELG1 DNA repair 8.2µM
Cc1ccc(NC(=S)NC2CC3CCCC(C2)N3Cc2cccs2)cc1 (stereo not drawn)	RORg inh 4.5µM, VP16 counter inconclusive
O=C(Nc1ccc(F)cc1)N(CCCN1CCOCC1)Cc1cc2cc3c(cc2[nH]c1=O)OCCO3	ELG1 DNA repair inconclusive
CCN(C(=S)NCc1ccccc1)c1cccc2ccccc12	RORg inh 7.1µM, VP16 counter inconclusive
CC(=O)c1ccc(NC(=O)COC(=O)c2c3c(nc4ccccc24)/C(=C\c2cccs2)CCC3)cc1	RORg inh inconclusive, Giardia kill inconclusive, VP16 counter inconclusive, ELG1 DNA repair 10µM
CC1Cc2ccccc2N1C(=O)c1ccc2c(c1)nnn2C (stereo not drawn)	none
Cc1cc2nc(C3CCCN(C(=S)Nc4ccccc4)C3)[nH]c2cc1C (stereo not drawn)	RORg inh 12.6µM, VP16 counter inconclusive
Cc1ccc(Cl)cc1N1CCN(C(=O)C2CCN(c3nnc(-n4cccc4)s3)CC2)CC1	VP16 counter 11µM, ELG1 DNA repair 8.2µM
Cc1cc2oc(=O)cc(CN(C)Cc3ccccc3)c2cc1C(C)C	none
O=c1cc(-c2c(F)c(F)c(F)c(F)c2F)oc2c(F)c(F)c(F)c(F)c12	RORg inh 2.51µM, VP16 counter 3.16µM, ELG1 DNA repair inconclusive (no result: Giardia kill, BRCA1 expr up)
c1ccc(-c2nn3c(Cn4cnc5ccccc54)nnc3s2)cc1	RORg inh 0.071µM
Cc1ccccc1CNC(=O)c1ccc2nc(N3CCOCC3)sc2c1	VP16 counter inconclusive (no result: p53 reactivation)
C/C(=N\NC(=O)c1nonc1N)c1cccs1	p53 reactivation inconclusive, RORg inh 0.32µM, ELG1 DNA repair inconclusive
COc1ccc2c(c1)Cc1sc(NC(=O)c3ccccc3)nc1-2	RORg inh 11µM, BRCA1 expr up inconclusive, ELG1 DNA repair inconclusive
COc1cccc(NC(=O)COc2cc(O)c3c(c2)OC(C)(C)CC3=O)c1	ELG1 DNA repair inconclusive
COc1ccc(-c2ccc(=O)n(Cc3cccc([N+](=O)[O-])c3)n2)cc1	ELG1 DNA repair inconclusive
N#CCCN(Cc1ccccc1)C(=S)NC(=O)c1ccccc1	RORg inh 0.35µM, VP16 counter 0.71µM, ELG1 DNA repair inconclusive
Cc1cc(=O)[nH]c2nnc(SCC(=O)N3CC(C)OC(C)C3)n12 (stereo not drawn)	none (no result: RORg inh, VP16 counter)
O=C(CN1CCOCC1)Nc1ccc(-c2nc3ccccc3[nH]2)cc1	BRCA1 expr up 11.2µM, ELG1 DNA repair inconclusive
CC1CCN(c2nnc(-c3ccccc3)c3ccccc23)CC1	none
Cc1ccccc1/C=N/n1c(COc2ccccc2)n[nH]c1=S	RORg inh 4.5µM, VP16 counter inconclusive
Cc1cccc(C)c1NC(=O)CC(C)c1ccccc1 (stereo not drawn)	none
C=CCOc1ccc2nnc(C)n2n1	none
O=C(Nc1ccc(Cl)c(S(=O)(=O)N2CCOCC2)c1)c1ccccn1	RORg inh inconclusive
C/C(=N\NC(=O)c1cc(-c2cccnc2)nc2ccccc12)c1ccc(O)cc1O	p53 reactivation inconclusive, RORg inh 0.63µM, VP16 counter 0.56µM, ELG1 DNA repair inconclusive
O=C(CN1CCOCC1)Nc1ccc(N2CCN(c3ccccc3)CC2)c(F)c1	ELG1 DNA repair inconclusive
O=C1OC(c2ccccc2)=NC12CC2c1ccc(Cl)cc1 (stereo not drawn)	RORg inh 10µM, VP16 counter 5µM
COc1ccc(C2CC(c3ccccc3)=NN2S(=O)(=O)c2ccccc2)cc1 (stereo not drawn)	RORg inh inconclusive, VP16 counter 4.47µM, ELG1 DNA repair inconclusive
COCCCNC(=S)Nc1ccccc1[N+](=O)[O-]	ELG1 DNA repair inconclusive
O=C1c2ccccc2C(=O)N1C1C=CC=CC=C1	none (no result: p53 reactivation, RORg inh, Giardia kill, VP16 counter, ELG1 DNA repair)
O=C(O)c1ccccc1NC(=O)c1cc(-c2ccccc2)nc2ccccc12	RORg inh inconclusive
CN(C)C(=O)N1CCC(C(=O)N2CCCC(C(=O)c3ccc(C(C)(C)C)cc3)C2)CC1 (stereo not drawn)	RORg inh inconclusive, ELG1 DNA repair 15µM
Cc1[nH]n(-c2ccccc2)c(=S)c1C=Nc1ccc([N+](=O)[O-])cc1	RORg inh 3.2µM, VP16 counter 7.1µM
COc1ccc(N2CCN(C(=O)c3cc4c(-c5cccc(OC)c5)nn(C)c4s3)CC2)cc1	ELG1 DNA repair inconclusive
Cc1sc2ncnc(NCc3cccnc3)c2c1C	ELG1 DNA repair inconclusive
COc1ccc(OC)c(/C=N/NC(=O)c2ccncc2)c1	none
CCOC(=O)C(=O)Nc1nc(-c2ccccc2)c(-c2ccccc2)o1	RORg inh 20µM
COc1ccc(CN(C)C(=O)c2[nH]c(C)c(C(C)=O)c2C)c(OC)c1OC	none
O=C(Nc1ccc(F)cc1)Nc1nnc(-c2ccncc2)s1	ELG1 DNA repair inconclusive
C/C(CC(=O)Nc1ccc(N(C)C)cc1)=N\NC(=O)c1ccc(Cl)cc1	RORg inh inconclusive
Cc1ccc(S(=O)(=O)NCC(=O)OCC(=O)N2C(C)CCCC2C)cc1 (stereo not drawn)	none (no result: RORg inh, VP16 counter)
O=C1C2=CC[C@H]3C(=O)N(Cc4ccccc4)C(=O)[C@@H]3[C@@H]2[C@H](O)[C@@H]2O[C@H]12	RORg inh 2.2µM, VP16 counter inconclusive (no result: p53 reactivation, Giardia kill, BRCA1 expr up, ELG1 DNA repair)
O=S(=O)(c1ccc2c(c1)OCCO2)N1CCC(c2nc3ccc(Cl)cc3[nH]2)CC1	ELG1 DNA repair 18µM
O=CN1N=C(c2ccccc2)CC1c1ccc(Cl)cc1 (stereo not drawn)	none
CC(=O)c1c(N2CCN(Cc3ccccc3)CC2)[nH]c(-c2ccccc2)nc1=S	RORg inh 14µM, VP16 counter inconclusive
CCOc1ccc(S(=O)(=O)N2CCN(c3ccc(C)cc3C)CC2)c2ccccc12	none (no result: p53 reactivation, RORg inh, Giardia kill, VP16 counter, ELG1 DNA repair)
CN=C1S/C(=C\c2ccc(OCC(=O)OC)c(OC)c2)C(=O)N1C	none (no result: p53 reactivation)
C=C(C)CNC(=O)CCc1nnc(C2(c3ccc(Cl)cc3)CCC2)o1	RORg inh inconclusive, ELG1 DNA repair inconclusive
COc1ccccc1C1OC2=C(Nc3ccc([N+](=O)[O-])cc3N2)C1=O (stereo not drawn)	Giardia kill inconclusive, ELG1 DNA repair 23.1µM
Cc1cc(=O)n2[nH]c(=O)c(N=Nc3ccccc3)c2[nH]1	none
